From PubChem BioAssay
Compounds with a hit are over-represented: about 2.8% of the library has one in this group of screens.
CF NFkB inh: blocks PAF-induced NF-kB reporter in cystic fibrosis cells; inhibition, % at 5 µM; KKLEB NF-kB-GFP reporter, GFP fluorescence overnight; hit rate 0.86% among 360,000;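 active = at least 50% inhibition at 5 µM, scaled per plate between neutral and stimulator controls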;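 note: PAF is a Pseudomonas aeruginosa culture filtrate used as stimulus; plate controls were PAF-stimulated DMSO wells for no effect and unstimulated DMSO wells for full effect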
KKLEB cytotox: counter-screen for CF NF-kB inhibitors: cytotoxicity; KKLEB CF airway cells viability, ATPlite luminescence, overnight; active compounds read low; cells stimulated with P. aeruginosa culture filtrate; activity change (cytotoxicity), % at 5 µM; AID 602141; hit rate 0.36% among 360,000;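 active = corrected activity change at or below -50% at 5 µM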
HIF-2a inh: HIF-2a inhibition; inhibition, % at 18.8 µM; 786-0 RCC cells HIF-2a reporter, luciferase luminescence, overnight; hit rate 0.72% among 360,000;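 active = inhibition of the luminescence signal of 40% or more relative to plate controls, in a single-dose primary screen at 18.75 µM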
Shn3 inh set2: reduces Shn3 3'UTR luciferase signal in osteoblasts. hit rate 0.52% among 360,000. AID 588674. inhibition, % at 12.5 µM. Clone20 osteoblast Shn3 3'UTR firefly luciferase, 24 h;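 active = mean inhibition of at least 75% with every replicate also reaching 75%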;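 note: 0% = median of neutral control wells and 100% = pilot-screen positive control compound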
Peg3 promoter: Peg3 promoter activity inhibition. inhibition, % at 20 µM. hit rate 1.7% among 360,000. HeLa PEG-Prom luciferase reporter, luminescence, overnight;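 active = inhibition of at least 50% at 20 µM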
TRPM1 prom inh: inhibitors of MITF-driven TRPM1 promoter in melanoma cells. SK-MEL-5 TRPM1 promoter luciferase, 24 h. inhibition, % at 12.5 µM. hit rate 0.83% among 330,000;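 active = mean inhibition across replicates of 60% or more, whatever share of single replicates reaches that level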
* = called active by the depositor.

COc1ccccc1-c1oc2ccccc2c1C#CC1(N)CCCCC1 was read as CF NFkB inh 8, KKLEB cytotox -18, HIF-2a inh 9, Shn3 inh set2 -41, Peg3 promoter 72* and TRPM1 prom inh 25.
Screening Oc1c(C(c2ccc(Cl)cc2)N2CCCC2)cc(Cl)c2cccnc12 (configuration not stated) returned CF NFkB inh 31, KKLEB cytotox -26, HIF-2a inh 25, Shn3 inh set2 28, Peg3 promoter 29 and TRPM1 prom inh 39.
`CS(=O)(=O)N(CC(=O)N1CCCC1)c1ccccc1Br` gave CF NFkB inh 0, KKLEB cytotox -2, HIF-2a inh 16, Shn3 inh set2 -8, Peg3 promoter 2 and TRPM1 prom inh 3.
Screening CCCOc1ccccc1C1CC(=O)Nc2cc3c(cc21)OCCO3 (configuration not stated) returned CF NFkB inh 33, KKLEB cytotox 1, HIF-2a inh 31, Shn3 inh set2 87*, Peg3 promoter 7 and TRPM1 prom inh 37.
For CCCCCC(=O)N1C[C@H](O)[C@@H](n2cc(COC(=O)c3ccccc3)nn2)C[C@@H]1c1ccc(OC)cc1 the results were CF NFkB inh 5, KKLEB cytotox 9, HIF-2a inh 0, Shn3 inh set2 -26 and Peg3 promoter 10.
Screening Cc1ccc(C)c(CN2C(=O)c3ccccc3S(=O)(=O)c3ccc(C(=O)N4CCN(C)CC4)cc32)c1 returned CF NFkB inh 9, KKLEB cytotox -1, HIF-2a inh 22, Shn3 inh set2 5, Peg3 promoter 5 and TRPM1 prom inh 12.
Screening CN(C)CCCNc1nc2cc(-c3cccc(C(F)(F)F)c3)sc2c(=O)n1C returned CF NFkB inh -13, KKLEB cytotox -5, HIF-2a inh -50, Shn3 inh set2 -10 and Peg3 promoter 96*.
For COc1ccc(C(CCN2CCCC2)c2c(OC)cc(OC)c3c(-c4ccccc4)cc(=O)oc23)cc1 (configuration not stated) the results were CF NFkB inh 2, KKLEB cytotox 14, HIF-2a inh 1, Shn3 inh set2 -2, Peg3 promoter 8 and TRPM1 prom inh 67*.
`Cc1cc(NC(=O)c2ccc3c(c2)OCCO3)ccc1NC(=O)c1ccco1` gave CF NFkB inh 16, KKLEB cytotox -5, HIF-2a inh -175, Shn3 inh set2 -56, Peg3 promoter -197 and TRPM1 prom inh -54.
For N#C/C(=C/c1ccc(N2CCOCC2)o1)c1ccc(Br)cc1 the results were CF NFkB inh -51, KKLEB cytotox -4, HIF-2a inh -127, Shn3 inh set2 55, Peg3 promoter -146 and TRPM1 prom inh -61.
Cc1oc(C(C)(C)C)cc1C(=O)N1CCN(C(c2ccccc2)c2ccccc2)CC1 was read as CF NFkB inh 8, KKLEB cytotox 1, HIF-2a inh 16, Shn3 inh set2 9, Peg3 promoter 19 and TRPM1 prom inh 12.
`Oc1cccc2cc(Nc3ccccc3)cnc12` gave CF NFkB inh 34, KKLEB cytotox -3, HIF-2a inh -76, Shn3 inh set2 95* and Peg3 promoter -35.
Screening CC1=C(C(=O)N2CCOCC2)CC(CC(=O)NCc2cccc3ccccc23)C(=O)N1Cc1ccc(C(C)(C)C)cc1 (configuration not stated) returned CF NFkB inh -40, KKLEB cytotox -4, HIF-2a inh -2, Shn3 inh set2 13 and Peg3 promoter 8.
For Cc1cc(NC(=O)COC(=O)C2CCN(S(=O)(=O)c3ccccc3)CC2)c([N+](=O)[O-])cc1C the results were CF NFkB inh 10, KKLEB cytotox -6, HIF-2a inh 5, Shn3 inh set2 2, Peg3 promoter 14 and TRPM1 prom inh 12.
O=C(CN1CCOCC1)NN=C1CCCCCCCCCCC1 was read as CF NFkB inh -4, KKLEB cytotox 2, HIF-2a inh 18, Shn3 inh set2 -4, Peg3 promoter 26 and TRPM1 prom inh 2.
COc1cc(-c2cnc3c(NC=O)cc(-c4cccc(NC(C)=O)c4)cn23)cc(OC)c1OC was read as CF NFkB inh 84*, KKLEB cytotox -67*, HIF-2a inh 26, Shn3 inh set2 21 and Peg3 promoter 64*.
O=C(Cc1ccccc1)NCCS(=O)c1ccc(Cl)cc1 (configuration not stated) was read as CF NFkB inh -18, KKLEB cytotox 4, HIF-2a inh 5, Shn3 inh set2 92*, Peg3 promoter 4 and TRPM1 prom inh 10.
N#C/C(=C/c1ccc(-c2ccc([N+](=O)[O-])cc2)o1)C(=O)Nc1nc(-c2cccs2)cs1 was read as CF NFkB inh -10, KKLEB cytotox -10, HIF-2a inh 3, Shn3 inh set2 10, Peg3 promoter 55* and TRPM1 prom inh -12.
`CCc1cc(C(=O)N2CCCC(C(=O)c3ccc(C(F)(F)F)cc3)C2)n(C)n1` (configuration not stated) gave CF NFkB inh 9, KKLEB cytotox -10, HIF-2a inh -5, Shn3 inh set2 9, Peg3 promoter -11 and TRPM1 prom inh -3.
`O=C(Nc1nc(-c2ccccc2)cs1)C1COc2ccccc2O1` (configuration not stated) gave CF NFkB inh -10, KKLEB cytotox 8, HIF-2a inh -83, Shn3 inh set2 -11, Peg3 promoter -95 and TRPM1 prom inh -21.
Screening CCN1CCN(CCCNC(=O)c2ccc3c(c2)NC(=O)/C(=C\c2cccc(C)c2)S3)CC1 returned CF NFkB inh 8, KKLEB cytotox -10, HIF-2a inh 8, Shn3 inh set2 9, Peg3 promoter 107* and TRPM1 prom inh 102*.
Screening CCN1CCC(O)(/C=C/c2ccc(C(C)C)cc2)C(C(=O)/C=C/c2ccc(C(C)C)cc2)C1 (configuration not stated) returned CF NFkB inh 20, KKLEB cytotox -10, HIF-2a inh -8, Shn3 inh set2 83, Peg3 promoter 104* and TRPM1 prom inh 67*.
Screening c1cncc(-c2nc(NCc3ccc4c(c3)OCO4)c3ccccc3n2)c1 returned CF NFkB inh 16, KKLEB cytotox 7, HIF-2a inh -3, Shn3 inh set2 -20, Peg3 promoter 28 and TRPM1 prom inh -5.
Screening Cc1nc(NC(=O)c2ccco2)sc1-c1csc(Nc2ccc(Cl)cc2)n1 returned CF NFkB inh 38, KKLEB cytotox -3, HIF-2a inh 6, Shn3 inh set2 6, Peg3 promoter 35 and TRPM1 prom inh 31.
O=C(N[C@@H](Cc1ccccc1)C(=O)CCl)OCc1ccccc1 was read as CF NFkB inh 37, KKLEB cytotox -19, HIF-2a inh -11, Shn3 inh set2 17, Peg3 promoter 70* and TRPM1 prom inh 96*.
For COc1ccc(/C=C2/Sc3ccc(C(=O)NCCN4CCCCCC4)cc3NC2=O)cc1 the results were CF NFkB inh 5, KKLEB cytotox -8, HIF-2a inh 3, Shn3 inh set2 53, Peg3 promoter 105* and TRPM1 prom inh 95*.
